Where “and” joins values, the source holds several entries; their conditions need not be identical. Equal entries are not always repeated. Records with an inconclusive call do not appear. Calls of active or inactive are those of the source. The call rests on the fitted dose curve; in most records, active means well fitted inhibition curve with a large enough effect; inconclusive means small, poorly fitted or top-dose-only effect; inactive means no such curve, though single readings can be large or run the other way.
Potency means the concentration at half of the fitted maximal effect.

Chain of Tyrosine-protein kinase Yes (Homo sapiens) (P07947 whole entry, looked up): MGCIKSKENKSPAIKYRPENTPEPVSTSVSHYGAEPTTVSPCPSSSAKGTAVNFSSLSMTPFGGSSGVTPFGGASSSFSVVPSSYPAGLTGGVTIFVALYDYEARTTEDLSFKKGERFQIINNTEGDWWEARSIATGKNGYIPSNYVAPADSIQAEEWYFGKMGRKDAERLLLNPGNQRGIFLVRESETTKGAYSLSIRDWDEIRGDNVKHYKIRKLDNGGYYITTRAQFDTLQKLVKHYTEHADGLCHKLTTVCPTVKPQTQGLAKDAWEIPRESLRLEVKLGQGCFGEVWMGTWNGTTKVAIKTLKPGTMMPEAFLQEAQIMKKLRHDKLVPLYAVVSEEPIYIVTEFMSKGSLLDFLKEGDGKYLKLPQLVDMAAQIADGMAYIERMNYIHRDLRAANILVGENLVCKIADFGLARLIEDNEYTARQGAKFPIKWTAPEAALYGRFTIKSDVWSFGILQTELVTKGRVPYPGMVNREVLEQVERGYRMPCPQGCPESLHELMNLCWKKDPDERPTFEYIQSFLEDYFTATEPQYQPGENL

This experiment has as its target Tyrosine-protein kinase Yes (Homo sapiens) (UniProt P07947). The experiment in a line: qHTS for small molecule inhibitors of Yes1 kinase: Primary Screen (AID 686947). Further: nearly all actives have a fitted effect of over 60% in size. Particulars: Yes1 kinase biochemical qHTS inhibition; series mostly up to 76.9 µM. From the text:
The Src family of non-receptor protein tyrosine kinases contains nine members, including Yes1, Src, Fyn, Lyn, and […]. These kinases have important roles in a variety of cellular functions, such as cell proliferation, survival, and differentiation. Src, the most well characterized member of this family, has been previously identified as a proto-oncogene. […] In melanoma, it has been shown that Yes1, and not other family members, such as Src, is functionally involved in the malignant phenotype. Additionally, a recent study examining the downregulation of Yes1 by shRNA found significant effects on cell survival/growth for basal-like and Her2-positive breast cancers. Despite the potential for Yes1 to be a target for the above-described cancers, there are very few reports on the identification of potent and selective inhibitors of Yes1 kinase. Antagonists of Yes1 would further elucidate Yes1 biology and help to confirm whether Yes1 is a viable target for therapeutic intervention in a variety of cancers.
A compound that inhibits Yes1 could be important for the treatment of various cancers in which Yes1 is highly expressed and can also be used as a tool compound to help further elucidate Yes1 biology. To that end, we have developed a sensitive HTS biochemical assay for Yes1 activity. This assay was screened against several small compound libraries to look for modulators of activity. Inhibition is the desired output for this assay.
NIH Molecular Libraries Probe Production Centers Network [MLPCN]
NIH Chemical Genomics Center [NCGC]
Two micoliter of Yes1 enzyme (columns 1-2, 5-48; Millipore, Billerica, MA) are dispensed into Greiner, white solid-bottom 1536-well assay plates; columns 3 and 4 receive buffer without Yes1 as a control for maximum inhibition. Compounds (23 nL) are then transferred via Kalypsys pin tool equipped with 1536-pin array (10 nL slotted pins, V&P Scientific, San Diego, CA). […] Following addition of compound and a 20 minute incubation, 1 uL of substrate (ATP and poly-E4Y from Sigma-Aldrich, St. Louis, MO) is added, and the biochemical reaction is allowed to progress for 60 minutes at room temperature. The production of ADP is then quantified by the ADP-Glo Kit (Promega, Madison, WI). First, 2 uL of the first kit reagent is added, and the reaction is incubated for 45 minutes; then, 4 uL of the second kit reagent are added and the reaction is incubated for 30 minutes at which time the luminescence is read on a Viewlux plate reader (Perkin-Elmer, Waltham, MA). The final concentration of reagents in the reaction are 4 nM Yes1, 0.1 mM ATP, 100 uM EGTA, 10 mM MgCl2, 0.3 mg/mL poly(E4Y), 50 mM Tris pH 7.5, 1 mM DTT, 150 mM NaCl, 0.01% Brij-35, and 5% glycerol. Data are normalized to DMSO-treated control columns with (maximum signal) and without (minimum signal) enzyme.
Take `CN(C)c1ccc2[nH]c(O)c(C=Nc3ccc(S(N)(=O)=O)cc3)c2c1`: the Potency is 4.63 µM (active).

Consider `NCc1ccc(-n2c(-c3nonc3N)nc3cnccc32)cc1`, for which the Potency entry is “inactive”.

For the molecule `CCn1c(-c2nonc2N)nc2c(C#CC(C)(C)O)ncc(OC3CCNCC3)c21`, the Potency is 26 µM (active).

With `O=C1NC(=O)C(c2cccc(Cl)c2)=C1Nc1ccc(O)c(Cl)c1`, the Potency was 9.23 µM (active).

Consider `NS(=O)(=O)c1ccc(N=Nc2c(O)[nH]c3ccc(C(=O)NCCc4cnc[nH]4)cc23)cc1`, for which the Potency was 2.6 µM (active).

As for `Nc1nccc(-c2c(-c3ccc(F)cc3)ncn2CCCN2CCOCC2)n1`, the Potency was 9.23 µM (active).

`COc1cccc(C=NNc2ncnc3c2cnn3-c2cccc(OC)c2)c1`: the Potency is 7.33 µM (active).

For the molecule `COc1cc(Nc2ncc3c(C)nc(-c4cccc(Oc5ccccc5)c4)n3n2)cc(OC)c1OC`, the Potency was 5.19 µM (active).

For the molecule `Cc1cc(Cl)cc2c(N=Nc3ccc(S(N)(=O)=O)cc3)c(O)[nH]c12`, the Potency is 10.4 µM (active).

In the case of `c1ccc(-c2[nH]ncc2-c2ccnc(-c3ccc(OCCN4CCOCC4)cc3)c2)nc1`, the Potency is 7.33 µM (active).

`CNC(=O)c1cncc(C=Cc2c(C)cccc2C)c1`: the Potency is 0.463 µM (active).

In the case of `NC(=O)c1sc(-n2cnc3ccccc32)cc1OCc1ccccc1Br`, the Potency was 18.4 µM (active).

`CS(=O)(=O)Nc1cccc(-c2ccc3c(NC(=O)C4CC4)n[nH]c3c2)c1`: the Potency was 11.6 µM (active).

With `Nc1nc(-c2cccc(Cl)c2)c(-c2ccc3ncccc3n2)s1`, the Potency is 1.16 µM (active).

In the case of `O=C(OC1CNC(C#Cc2cc3ncnc(Nc4ccc5c(ccn5Cc5cc(F)ccc5F)c4)c3s2)C1)N1CCOCC1` (stereo not given), the Potency was 29.2 µM (active).

For the molecule `CN1CCC(n2cnc(-c3ccc(F)cc3)c2-c2ccnc(N)n2)CC1`, the Potency was 18.4 µM (active).

Consider `CC(C)=Cc1cccc2[nH]c(O)c(N=Nc3ccc(S(N)(=O)=O)cc3)c12`, for which the Potency result is “inactive”.

For `O=C(NCC1CC1)c1ccc(-c2cccc(C(=O)NC3CC3)c2)cc1`, the Potency entry is “inactive”.

In the case of `Nc1nccc(-c2c(-c3ccc(F)cc3)ncn2C2CCNCC2)n1`, the Potency was 2.07 µM (active) and 6.54 µM (active).

Consider `Cc1cc(O)cc(C)c1C=Cc1cncc(-c2nn[nH]n2)c1`, for which the Potency was 0.0654 µM (active).

Regarding `c1ccc(Cc2nc3ccc(Nc4ncnc5ccccc45)cc3[nH]2)cc1`, the Potency was 1.16 µM (active).

Take `CN1CCN(CCCNc2nc3ccc(Oc4ccc(NC(=O)Nc5cc(C(F)(F)F)ccc5F)cc4)cc3[nH]2)CC1`: the Potency entry is “inactive”.

For `COC(=O)c1ccc2c(c1)/C(=C/c1cc(Br)c(O)c(Br)c1)C(=O)N2`, the Potency is 0.733 µM (active).

With `NC(=O)c1cccc(Nc2nccc(Nc3cccc4[nH]ncc34)n2)c1`, the Potency is 0.0292 µM (active).

Take `Fc1ccc(Nc2nccc(-c3c(-c4ccc(C(F)(F)F)cc4)nn4ncccc34)n2)cc1F`: the Potency result was “inactive”.

In the case of `Nc1ncc(-c2cccc(S(N)(=O)=O)c2)c2scc(-c3ccc(F)c(Cl)c3)c12`, the Potency was 0.368 µM (active).

On to `COc1cccc(-c2c[nH]c3c(NN=Cc4ccncc4)ncnc23)c1`, for which the Potency was 0.164 µM (active).

In the case of `CC(Oc1cc(-n2cnc3ccc(OCC4CCN(C)CC4)cc32)sc1C(N)=O)c1ccccc1Cl` (stereo not given), the Potency was 1.64 µM (active).

Regarding `COc1ccc(-c2ccc3c(NC(=O)C4CC4)n[nH]c3n2)cc1`, the Potency was 6.54 µM (active).

Regarding `Cc1ccc(-c2cc3c(NC(=O)C4CC4)ncnc3o2)cc1`, the Potency is 0.733 µM (active).

Turning to `COc1cc2ncn(-c3cc(OCc4ccccc4C(F)(F)F)c(C(=O)N(C)C)s3)c2cc1OC`, the Potency was 7.33 µM (active).

Consider `CCn1c(-c2nonc2N)nc2cncc(C(=O)N3CCC(N)C3)c21` (stereo not given), for which the Potency entry is “inactive”.

On to `O=C(Nc1n[nH]c2nc(-c3ccco3)ccc12)C1CC1`, for which the Potency was 2.32 µM (active).

On to `NC(=O)c1cc(-c2ccc(F)cc2)cc(-c2ccncc2)c1N`, for which the Potency result was “inactive”.

In the case of `C=C1C(=C/C=C2\CCC[C@]3(C)[C@@H]([C@H](C)/C=C/[C@H](C)C(C)C)CC[C@@H]23)C[C@@H](O)C[C@@H]1O`, the Potency entry is “inactive”.

In the case of `CCn1c(-c2nonc2N)nc2c(C#CC(C)(C)O)ncc(OCC3CCNCC3)c21`, the Potency was 23.2 µM (active).

As to `N#Cc1c(NC(=O)c2ccccc2F)sc2c1CCCC2`, the Potency entry is “inactive”.

In the case of `COc1cc2ncn(-c3cc(OCc4cccs4)c(C(N)=O)s3)c2cc1OC`, the Potency was 1.84 µM (active).

As to `CC(=O)Nc1cccc(C#Cc2cncnc2Nc2ccc(OCc3cccc(F)c3)c(Cl)c2)n1`, the Potency result was “inactive”.

As for `OCc1ccc(-c2nc(-c3ccc4c(c3)OCO4)c(-c3ccccn3)[nH]2)cc1`, the Potency entry was “inactive”.

The values above are taken from PubChem BioAssay (NCATS).
